A selection: hits, their analogues and other compounds. The true share with any hit is near 1.2%.
RGS7-Gao reg: RGS7-Galphao binding modulators, primary screen, biochemical, multiplexed bead flow cytometry | Guanine nucleotide-binding protein G(o) subunit alpha (Homo sapiens), P09471 | actives lie on both sides | binding response (% of control), % at 10 µM | 0.35% of 220,000 active; in the data active = binding response below about 49% or above about 150%; inconclusive = no clear call, values can overlap the other calls; inactive = in between;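 note: fluorescent Galphao held in activated GDP-AlF4 state binding bead-coupled RGS7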
Target sequence (P09471 whole entry, looked up): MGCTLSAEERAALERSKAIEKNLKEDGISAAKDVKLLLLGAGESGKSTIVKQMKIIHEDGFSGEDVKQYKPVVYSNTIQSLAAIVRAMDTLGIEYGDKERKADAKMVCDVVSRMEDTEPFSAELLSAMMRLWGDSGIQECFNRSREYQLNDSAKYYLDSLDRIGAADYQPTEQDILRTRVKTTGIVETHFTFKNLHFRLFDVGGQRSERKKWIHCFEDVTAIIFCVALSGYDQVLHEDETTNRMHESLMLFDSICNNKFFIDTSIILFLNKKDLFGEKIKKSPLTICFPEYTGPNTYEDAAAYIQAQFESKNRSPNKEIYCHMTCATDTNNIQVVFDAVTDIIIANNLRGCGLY
RGS8-Gao reg: RGS8-Galphao binding modulators, primary screen, biochemical, multiplexed bead flow cytometry; Guanine nucleotide-binding protein G(o) subunit alpha (Homo sapiens), P09471; actives lie on both sides; response (percent of control binding), % at 10 µM; 0.34% of 220,000 active; in the data active = response below about 60% or above about 140%; inactive = in between;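 note: Galphao activated as the GDP aluminium fluoride complex binding bead-coupled RGS8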
Avidin bead fluor: green autofluorescence of compounds with avidin beads – biophysical, 488/530 nm, flow cytometry, artefact control, profiling panel. fluorescence (KMESF) at 10 µM. 0.38% of 220,000 active. compound fluorescence 488/530 nm; active compounds read high; in the data active = fluorescence above about 47
GSH fluor: compound fluorescence on glutathione beads, profiling panel, artefact control, biophysical, 488/530 nm, flow cytometry. GSH beads flow cytometry, compound fluorescence 488/530 nm; active compounds read high. fluorescence (KMESF) at 10 µM. 0.25% of 190,000 active. AID 1776, 2009; in the data active = fluorescence above about 89;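 note: glutathione beads carrying GST-tagged Bcl family fusion proteins plus one bare bead set; values are compound well signal with DMSO vehicle wells as background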
RGS4-Gao reg: modulators of RGS4 binding to Galphao, primary screen, biochemical, multiplexed bead flow cytometry | Guanine nucleotide-binding protein G(o) subunit alpha (Homo sapiens), P09471 | actives lie on both sides | binding response (% of control), % at 10 µM | 0.33% of 220,000 active; in the data active = binding response below about 49% or above about 150%; inactive = in between;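 note: fluorescent Galphao activated with aluminum fluoride binding bead-coupled RGS4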
RGS16-Gao: modulators of RGS16 binding to Galphao, primary screen, biochemical, human proteins, multiplexed bead flow cytometry; Regulator of G-protein signaling 16 (Homo sapiens) + Guanine nucleotide-binding protein …; bead-based flow cytometry RGS16-Galphao binding, fluorescence; actives lie on both sides; binding response (% of control), % at 10 µM; 0.38% of 220,000 active; AID 1441, 2008;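 note: Galphao activated by GDP with aluminum fluoride before binding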
Target sequence (O15492 whole entry, looked up): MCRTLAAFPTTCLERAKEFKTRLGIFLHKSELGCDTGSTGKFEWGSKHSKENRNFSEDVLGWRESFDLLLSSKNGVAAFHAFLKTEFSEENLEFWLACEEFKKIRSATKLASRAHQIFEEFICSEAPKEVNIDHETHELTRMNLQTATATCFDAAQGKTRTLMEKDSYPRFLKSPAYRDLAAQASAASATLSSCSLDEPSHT
Target sequence (P09471 whole entry, looked up): as the sequence (P09471 whole entry, looked up) above
RGS4-Gao HTS: modulators of RGS–Galpha-o binding, primary screen, biochemical, multiplexed beads, flow cytometry, RGS4/7/8/16/19; multiplexed bead flow cytometry; RGS4–Galpha-o binding response, % at 10 µM; shares compounds with RGS16-Gao; 99% of 1,600 active;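 note: fluorescently labeled Galpha-o bound to GDP with aluminium fluoride binding biotinylated RGS beads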
Avidin counter: disruption of biotin probe capture by avidin, counter-screen for RGS protein interaction modulators, biochemical, flow cytometry, bead-based. AID 1783, 2009. inhibition, % at 10 µM. shares compounds with RGS16-Gao. streptavidin beads, fluorescein-biotin binding. 1,700 tested, under 10 active;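 active = inhibition above 50%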;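 note: median green fluorescence of gated singlet beads compared with DMSO control wells; 0% = DMSO wells and 100% = complete loss of bead fluorescence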
RGS8-Gao confirm: RGS8-Galphao binding modulators, confirmation, biochemical, multiplexed bead flow cytometry, single concentration | binding response (% of control), % at 10 µM | AID 1836, 2009 | 3% of 1,700 active | bead-based flow cytometry RGS8-Galphao binding, fluorescence; actives lie on both sides | shares compounds with RGS16-Gao; in the data active = binding response below about 72% or above about 130%; inactive = in between;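 note: Galphao activated as GDP AlF4 complex before binding bead RGS8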
RGS7-Gao single: RGS7-Galphao binding modulators, confirmation, biochemical, multiplexed bead flow cytometry, single concentration | response (percent of control binding), % at 10 µM | bead-based flow cytometry RGS7-Galphao binding; actives lie on both sides | AID 1837, 2009 | shares compounds with RGS16-Gao | 7.8% of 1,700 active; in the data active = response below about 75% or above about 130%; inactive = in between;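 note: fluorescent Galphao activated with GDP and aluminum fluoride binding bead-coupled RGS7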
RGS16-Gao conf: modulators of RGS16-Galphao protein binding, confirmation, biochemical, single concentration, multiplexed bead flow cytometry | shares compounds with RGS16-Gao | bead-based flow cytometry; actives lie on both sides | response (% of control binding), % at 10 µM | 4% of 1,700 active | AID 1838, 2009; in the data active = response below about 74% or above about 130%; inactive = in between;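 note: Galphao activated as the GDP aluminium fluoride complex binding bead-coupled RGS16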
RGS4-Gao confirm: modulators of RGS4-Galphao protein binding, confirmation, biochemical, single concentration, multiplexed bead flow cytometry | 4% of 1,700 active | AID 1840, 2009 | binding response (% of control), % at 10 µM | shares compounds with RGS16-Gao | actives lie on both sides; in the data active = binding response below about 74% or above about 130%; inactive = in between
RGS19-Gao conf: regulators of RGS19-Galphao binding, confirmation, biochemical, single point, multiplexed bead flow cytometry; shares compounds with RGS16-Gao; bead-based flow cytometry RGS19-Galphao binding; actives lie on both sides; response (percent of control binding), % at 10 µM; 5% of 1,700 active; in the data active = response below about 50% or above about 160%; inactive = in between;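 note: 100% = no compound control and 0% = blank background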
Starred values were filed as active, the others as inactive; i = inactive; u = inconclusive; x = no result shown; [ ] = dose if it differs, or a comment. Unless noted, the rule behind the calls is not given here.

SMILES	RGS7-Gao reg	RGS8-Gao reg	Avidin bead fluor	GSH fluor	RGS4-Gao reg	RGS16-Gao	Avidin counter	RGS8-Gao confirm	RGS7-Gao single	RGS16-Gao conf	RGS4-Gao confirm	RGS19-Gao conf	others
COc1cccc(Cn2c(C3CC3)nc3ccc(NC(=O)c4ccco4)cc3c2=O)c1	579*[activator]	76	603*	9	77	134	0	102	106	104	102	99	RGS4-Gao HTS=77*
O=C(Nc1ccc(Cl)c(Cl)c1)Nc1ccc(Br)cc1F	100	102	6	8	98	103	x	x	x	x	x	x
O=C(O)c1ccc(Sc2nnc(-c3cccc(Br)c3)o2)c([N+](=O)[O-])c1	101	103	8	4	104	104	x	x	x	x	x	x
Cn1cccc1/C=C1\SC(=O)N(CC(=O)Nc2ccc(Cl)cc2)C1=O	100	98	x	14	102	98	x	x	x	x	x	x
COc1ccc(/C=C(\NC(=O)c2ccccc2)C(=O)NNC(=O)CCN2CCOCC2)cc1	99	101	13	25	99	102	x	x	x	x	x	x
CN(C)S(=O)(=O)N1CCCC(C(=O)c2ccc(-c3ccccc3)cc2)C1 (configuration not stated)	117	113	12	23	111	120	x	x	x	x	x	x
COc1cccc(CNC(=O)C(C(=O)NCc2cccc(OC)c2)c2ncc(C(F)(F)F)cc2Cl)c1	107	103	13	14	105	106	x	x	x	x	x	x
FC(F)(F)c1nnc2ccc(N3CCCC3)nn12	104	102	16	34	103	106	x	x	x	x	x	x
O=C(Nc1cccc(C(F)(F)F)c1)Oc1ccc(Cl)c2cccnc12	u	55*	0	x	26*	31	0	100	100	98	100	96
O=C(NCc1ccco1)c1ccc2snnc2c1	188*[activator]	100	187*	30	114	102	-2	102	107	101	99	93	RGS4-Gao HTS=114*
CCOC(=O)Cc1csc(NC(=O)CSc2nnc(-c3ccc(F)cc3)o2)n1	57	72	3	12	61	-13*	-1	95	68*	84	80	54	RGS4-Gao HTS=61*
CCOc1ccc2nc(NC(=O)C(NS(=O)(=O)c3cccc4nsnc34)C(C)C)sc2c1 (configuration not stated)	137	131	2	22	153*[activator]	118	0	101	105	103	103	105
CC1=NCCN1CCNC(=O)Nc1cc(C)cc(C)c1	u	67	3	x	47*	47	-1	101	101	102	102	101
COc1cc2c(cc1OC)C(C1C(=O)CC(C)(C)CC1=O)N(C(=O)CCl)CC2 (configuration not stated)	92	74	7	7	90	17*	0	99	99	101	100	103	RGS4-Gao HTS=90*
COc1cc(C(=O)OCC(=O)NC2CCS(=O)(=O)C2)ccc1OCc1c(C)noc1C (configuration not stated)	154*[activator]	104	73*	15	100	125	1	100	99	96	98	101	RGS4-Gao HTS=100*
COCc1cc(=O)[nH]c(SCCS(=O)(=O)c2ccc(Cl)cc2Cl)n1	u	96	5	x	94	98	x	x	x	x	x	x
CCN(CC)CCN1C(=O)c2ccccc2NC1c1ccc(F)cc1 (configuration not stated)	100	101	37	25	99	102	x	x	x	x	x	x
CN(c1ccccc1)S(=O)(=O)c1cccc(NC(=O)CN2CCCc3ccccc32)c1	u	118	27	x	141	178*[activator]	1	102	131*[activator]	112	113	134	RGS4-Gao HTS=141*
COc1cc(CC(=O)N2CCc3ccccc32)cc(OC)c1OC	x	x	x	44	146	x	2	100	99	98	98	98
COc1ccc(OCCN(C)Cc2ccccc2)cc1	93	100	10	49	97	94	x	x	x	x	x	x
OCCNc1nc(-c2ccccc2)nc2c1oc1ccccc12	u	95	7	x	89	87	x	x	x	x	x	x
O=C(NC(Cc1ccccc1)C(=O)NCc1ccccn1)c1ccco1 (configuration not stated)	x	x	x	29	x	x	-1	100	100	101	101	81
CCOC(=O)c1cc(-c2ccc(F)cc2)n(CC(=O)NC(C)CC)c1C (configuration not stated)	113	94	33	16	99	79	x	x	x	x	x	x
CCO[C@H]1OC(C(=O)N2CCN(Cc3ccc4c(c3)OCO4)CC2)=C[C@@H](C2CC2)[C@@H]1CCCO	42*	67	3	20	51	56	-1	93	87	90	90	90	RGS4-Gao HTS=51*
CN(C)N1C(=O)CC(N2CCCCC2)C1=O (configuration not stated)	101	100	9	24	103	99	x	x	x	x	x	x
C=CCSc1nnc2c(n1)OC(c1ccccn1)N(C(C)=O)c1ccccc1-2 (configuration not stated)	168*[activator]	99	215*	33	122	114	2	103	104	104	103	102	RGS4-Gao HTS=122*

Source: PubChem BioAssay (NMMLSC)
